Measurements published in PubChem BioAssay AID1851 (National Center for Advancing Translational Sciences (NCATS), 2009).
Several values for one entry are separate records, joined by “and”; a condition that tells them apart may be missing. Identical values can stand only once. Hit rate of the full screen: of about 16,000 compounds, about 2,600 (16%) were called active. Roughly 20% stayed inconclusive and do not appear here. Only a sample is shown. Values without a mark were called inactive. The call rests on the fitted dose curve; in most records, active means well fitted curve in the direction sought with a large enough effect; inconclusive means small, poorly fitted or top-dose-only effect, or effect the other way; inactive means no such curve, though single readings can be large or run the other way.

These molecules were tested against Cytochrome P450 2D6 (Homo sapiens) (UniProt P10635) (assay: Cytochrome panel assay with activity outcomes). Conditions: recombinant CYP, pro-luciferin dealkylation, luminescence, p450-cyp2d6; series mostly up to 57.1 µM; activity, negative = inhibition: at the top concentration.
Cytochrome P450 2D6 (Homo sapiens), sequence (P10635 whole entry, looked up): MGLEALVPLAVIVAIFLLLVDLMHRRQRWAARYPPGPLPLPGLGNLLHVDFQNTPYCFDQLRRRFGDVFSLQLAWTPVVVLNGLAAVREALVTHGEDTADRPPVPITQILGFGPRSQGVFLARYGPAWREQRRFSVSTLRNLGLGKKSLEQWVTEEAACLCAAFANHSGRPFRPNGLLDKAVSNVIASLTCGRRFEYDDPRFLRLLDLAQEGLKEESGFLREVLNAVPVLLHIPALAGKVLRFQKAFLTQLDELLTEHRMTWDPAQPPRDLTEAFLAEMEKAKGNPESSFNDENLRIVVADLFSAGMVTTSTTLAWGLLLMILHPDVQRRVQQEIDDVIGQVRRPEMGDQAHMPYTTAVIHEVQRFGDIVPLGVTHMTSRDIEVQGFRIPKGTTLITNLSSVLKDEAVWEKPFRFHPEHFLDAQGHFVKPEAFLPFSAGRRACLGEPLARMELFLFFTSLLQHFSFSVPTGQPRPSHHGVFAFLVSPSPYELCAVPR
Experimental: The P450 gene superfamily is involved in the metabolism and clearance of xenobiotics. This assay used various human CYP P450 isozymes to measure the dealkylation of various pro-luciferin substrates to luciferin. The luciferin is then measured by luminescence after the addition of a luciferase detection reagent. Pro-luciferin substrate concentration in the assay was equal to its KM for its CYP P450 isozyme. Inhibitors and some substrates limit the production of luciferin, and decrease measured luminescence.
NCGC Assay Protocol Summary:
1, Reagent, 2 uL, Isozyme and Pro-Luciferin
2, Library compounds, 23 nl, 40 uM to 0.24 nM dilution series
3, Controls, 23 nl, Isozyme specific inhibitor
4, Reagent, 2 uL, NADPH regeneration solution
5, Incubation time, 60 min, Isozyme specific temperature
6, Reagent, 4ul, Detection reagent
7, Incubation time, 20 min, Isozyme specific temperature
8, Detection, 1 sec, ViewLux luminescent read
The luciferase-based P450-GloTM Screening Systems were obtained from Promega (Madison, WI) for CYP 1A2 (V9770), CYP 2C9 (V9790), CYP2 C19 (V9880), CYP 2D6 (V9890), and CYP 3A4 Luciferin-PPXE (V9910) and were adapted for 1,536-well microplates and an automated protocol. The control compounds furafylline for 1A2 (F124), sulfaphenazole for CYP 2C9 (S0758), ketoconazole for CYP 2C19 (K1003), quinidine for 2D6 (Q3625), and ketoconazole for 3A4 (K1003) were purchased from Sigma Aldrich (St. Louis, MO). Recombinant P450 enzymes were obtained from baculovirus constructs expressed in insect cells (BD/Gentest).
Medium-binding white solid Kalypsys plates used. Mixtures kept on ice. 1A2: 10 nM 1A2, 100 uM Luc-ME, 100 mM KPO4; 2C9: 10 nM 2C9, 100 uM Luc-H, 25 mM KPO4; 2C19: 5 nM 2C19, 10 uM Luc-H EGE, 50 mM KPO4; 2D6: 5 nM 2D6, 30 uM Luc-ME EGE, 100 mM KPO4; 3A4: 10 nM, 25 uM Luc-PPXE. All amounts are reflected in their final concentration, working concentration is 2x.
NADPH regeneration solution: 1.3 mM NADP+, 3.3 mM glucose-6-phosphate, 3.3 mM MgCl2, 0.4 U/mL glucose-6-phosphate dehydrogenase for all isozymes, 200 mM KPO4 for 3A4. Mixture prepared at RT but kept on ice during automated run.
RT incubation in auxilliary plate hotel for 1A2, 2D6, and 3A4; 37C for 2C9 and 2C19.
Keywords: P450, CYP1A2, CYP2C19, CYP2C9, CYP2D6, CYP3A4, Luciferase, MLSMR, MLSCN, NIH Roadmap, qHTS, NCGC
On the % scale 0 is the no-effect control and ±100 the full control effect.

Question: With COc1cc(/C=N\Nc2ccc([N+](=O)[O-])cc2)ccc1OCC(=O)Nc1ccc(C)c(C)c1 as the molecule, how does the “activity, negative = inhibition” value read?
Answer: -6.34%

Question: How did the “activity, negative = inhibition” value turn out when CC(C)=NOCc1cccc(-c2cc(-c3ccccc3)no2)c1 was run?
Answer: -6.68% [at 11.4 µM]

Question: With CCCCN(C(=O)Nc1ccc(OCC)cc1)C1CCN(C(C)=O)CC1 as the molecule, how does the “activity, negative = inhibition” value read?
Answer: 17.3%

Question: Which AC50 does the source give for COC(=O)c1cccc(NC(=O)CCCOc2ccccc2)c1 here?
Answer: 10 µM (active)

Question: CN(C(=O)CC(NC(=O)c1ccccc1)(c1ccccc1)c1ccccc1)c1ccccc1 was tested. Which “activity, negative = inhibition” value did it give?
Answer: -9.41%

Question: How did the “activity, negative = inhibition” value turn out when CN(C)S(=O)(=O)c1cccc(NC(=O)COC(=O)c2ccc(Br)o2)c1 was run?
Answer: -18%

Question: How did the AC50 turn out when COc1ccccc1CNc1ncncc1-c1ccccc1Cl was run?
Answer: 2 µM (active)

Question: With Cc1ccc(C(=O)NC(=S)N2CC(C)OC(C)C2)cc1[N+](=O)[O-] (stereo unspecified) as the molecule, how does the “activity, negative = inhibition” value read?
Answer: -2.21%

Question: CCCCN=C1N/C(=C\c2ccco2)C(=O)N1c1ccccc1 was tested. Which “activity, negative = inhibition” value did it give?
Answer: -29.6%

Question: How did the “activity, negative = inhibition” value turn out when O=C(N/N=C/c1ccc2cccc(OCc3ccccc3)c2n1)c1ccc(Br)cc1 was run?
Answer: -17%

Question: With CC(=O)N1CCc2cc(Br)cc(S(=O)(=O)N3CCN(C(=O)c4ccco4)CC3)c21 as the molecule, how does the “activity, negative = inhibition” value read?
Answer: 11.4%

Question: Nc1cc(Cl)nc(N/N=C/c2ccccc2[N+](=O)[O-])n1 was tested. Which AC50 did it give?
Answer: inactive

Question: How did the AC50 turn out when Cc1cnc(NC(=O)CSc2ccc(Cl)cc2)s1 was run?
Answer: 3.98 µM (active)

Question: COCCn1c(=O)c(C)nc2cncnc21 was tested. Which “activity, negative = inhibition” value did it give?
Answer: -17.4%

Question: For O=C1CSC2(CCN(CCCN3c4ccccc4Sc4ccc(Cl)cc43)CC2)N1, which AC50 is on record?
Answer: 0.631 µM (active)

Question: With CCCn1nc(Oc2nc(NCC)nc(NCC)n2)ccc1=O as the molecule, how does the “activity, negative = inhibition” value read?
Answer: -6.81%

Question: With Cc1cc(C)c(NC(=O)NC(=O)c2ccc(F)cc2)c(C)n1 as the molecule, how does the “activity, negative = inhibition” value read?
Answer: 5.27%

Question: With Cc1nc(-c2cccnc2)sc1C(=O)Nc1ccc(F)cc1F as the molecule, how does the “activity, negative = inhibition” value read?
Answer: -13.3%

Question: How did the “activity, negative = inhibition” value turn out when CCOC(=O)c1cc(NC(=O)c2ccc(OC)cc2)c(=O)oc1-c1ccccc1 was run?
Answer: -16.4%

Question: With O=c1cc(CF)[nH]c(=S)[nH]1 as the molecule, how does the activity, negative = inhibition read?
Answer: 11.9% [at 11.4 µM]

Question: For Cc1cc(C)c2c(=O)[nH]c(SCC(=O)N(C)C)nc2n1, which “activity, negative = inhibition” value is on record?
Answer: 4.04%

Question: CC(=O)N[C@@H]1CONC1=O was tested. Which activity, negative = inhibition did it give?
Answer: 18.4% [at 11.4 µM]

Question: With CN(Cc1ccco1)c1cc(-c2ccoc2)ncn1 as the molecule, how does the “activity, negative = inhibition” value read?
Answer: -0.773%

Question: With NC(=O)OCC(COC(N)=O)c1ccccc1 as the molecule, how does the AC50 read?
Answer: 0.794 µM (active)

Question: COc1cccc(Nc2ncc3nc(-c4ccc(Cl)cc4)c(=O)n(CCC#N)c3n2)c1 was tested. Which “activity, negative = inhibition” value did it give?
Answer: 9.73%

Question: How did the AC50 turn out when CCOC(=O)N1CCN(Cc2nc3c(c(=O)[nH]c(=O)n3C)n2Cc2ccccc2C)CC1 was run?
Answer: 12.6 µM (active)

Question: For NC[C@@H]1O[C@H](C23CC4CC(CC(C4)C2)C3)Cc2c1ccc(O)c2O, which “activity, negative = inhibition” value is on record?
Answer: -2.34%

Question: Which “activity, negative = inhibition” value does the source give for Cc1cc(C)nc(Nc2n[nH]c(COc3cccc4ccccc34)n2)n1 here?
Answer: -4.39%

Question: Cc1ccccc1-c1cncnc1NCc1cccs1 was tested. Which AC50 did it give?
Answer: 12.6 µM (active)

Question: CC(C)(C)[Si](C)(C)c1c2c(nc3ccc(OCc4ccccc4)cc13)-c1cccc(=O)n1C2 was tested. Which “activity, negative = inhibition” value did it give?
Answer: -2.79%

Question: With CCS(=O)(=O)N1CCC(C(=O)NCc2cccnc2)CC1 as the molecule, how does the “activity, negative = inhibition” value read?
Answer: -6.02%

Question: How did the activity, negative = inhibition turn out when CN(C)CCOC(=O)[C@@H](c1ccccc1)C1(O)CCCC1 was run?
Answer: -6.43% [at 25.6 µM]

Question: With CCC(=O)Nc1ccc(NC(=O)CSc2nnnn2-c2cccnc2)cc1C as the molecule, how does the “activity, negative = inhibition” value read?
Answer: -3.22%

Question: COC(=O)c1cc(NC(=O)N2c3ccccc3Sc3ccccc32)cc(C(=O)OC)c1 was tested. Which “activity, negative = inhibition” value did it give?
Answer: 5.22%

Question: With Cc1cc(NC(=O)COC(=O)c2ccc(S(=O)(=O)N3CCCc4ccccc43)cc2)no1 as the molecule, how does the “activity, negative = inhibition” value read?
Answer: -20.2%

Question: Which “activity, negative = inhibition” value does the source give for Cc1cc(N2CCN(C)CC2)nc2ccc(NC(=O)CCC(=O)NCc3ccco3)cc12 here?
Answer: -1.82%

Question: O=C(O)[C@@H](O)[C@@H](O)[C@@H](O)[C@@H](O)c1nc2ccccc2s1 was tested. Which activity, negative = inhibition did it give?
Answer: -1.94% [at 11.4 µM]

Question: CN(CCCNC(=O)c1ccc(/C=N/O)nc1)CCCN(C)Cc1ccccc1 was tested. Which AC50 did it give?
Answer: 2.82 µM (active)

Question: For O=C1C2=C(NC(=S)NC2c2ccc(Cl)cc2)NC(c2ccc(Cl)cc2)N1c1ccc(Cl)cc1 (stereo unspecified), which AC50 is on record?
Answer: 15.8 µM (active)

Question: Which activity, negative = inhibition does the source give for O=c1c[n+](CCCC[n+]2cc(=O)o[nH]2)[nH]o1 here?
Answer: -2.36% [at 11.4 µM]

Question: With CO[C@H]1COC(=O)C/C=C\[C@H](C)COC(=O)[C@@H](C)NC(=O)C/C=C\[C@@H]1C as the molecule, how does the activity, negative = inhibition read?
Answer: 10.1% [at 11.4 µM]

Question: With CCOC(=O)N/N=C1/C[C@@H](O)[C@@H](O)[C@@H]2[C@@H]3C(=O)N(Cc4ccccc4)C(=O)[C@H]3CC[C@H]12 as the molecule, how does the activity, negative = inhibition read?
Answer: 9.96% [at 11.4 µM]

Question: Which “activity, negative = inhibition” value does the source give for Cc1ccc(C(=O)NC(=S)Nc2cc(-c3nc4ccccc4s3)ccc2C)cc1 here?
Answer: 5.16%

Question: COc1ccc(-n2c(-c3ccccc3)nc(=S)c3c2CCCC3)cc1 was tested. Which “activity, negative = inhibition” value did it give?
Answer: -26.4%

Question: For Cc1ccc(SCC(=O)NNC(=O)C2CCCCC2)cc1, which “activity, negative = inhibition” value is on record?
Answer: -7.86%

Question: With CCOc1ccc(N2C(=O)C3C4C=CC(CC4)C3C2=O)c([N+](=O)[O-])c1 (stereo unspecified) as the molecule, how does the AC50 read?
Answer: 11.2 µM (active)

Question: Cc1nonc1NC(=O)N1CCCC1 was tested. Which “activity, negative = inhibition” value did it give?
Answer: 6.35%

Question: With CSc1ccc2c(c1)[C@H](N1CCN(C)CC1)Cc1ccccc1S2 as the molecule, how does the AC50 read?
Answer: 3.98 µM (active) and 1.58 µM (active) and 316 nM (active)

Question: How did the “activity, negative = inhibition” value turn out when C[C@@H](C(=O)Nc1ccc2ccccc2c1)[C@@H]1C[C@@]1(C)[C@@H](NC(=O)c1cnccn1)c1ccccc1 was run?
Answer: -6.62%

Question: How did the activity, negative = inhibition turn out when Cc1nc2ccccc2nc1-c1ccc(N=[N+]([O-])c2ccc(-c3nc4ccccc4nc3C)cc2)cc1 was run?
Answer: -15.4% [at 11.4 µM]

Question: Which “activity, negative = inhibition” value does the source give for O=C(Nc1ccccc1)N1CCCC2(CCN(C(=O)c3ccco3)CC2)C1 here?
Answer: -3.4%
